Assay results as given in PubChem BioAssay AID504332 (National Center for Advancing Translational Sciences (NCATS), 2011).
The whole screen tested about 350,000 compounds, of which about 31,000 (8.9%) were called active. Inconclusive results (about 15%) are left out. The call rests on the fitted dose curve; in most records, active means well fitted inhibition curve with a large enough effect; inconclusive means small, poorly fitted or top-dose-only effect; inactive means no such curve, though single readings can be large or run the other way. The entries come from a sample that favours actives as a whole.

Each molecule was assayed against Histone-lysine N-methyltransferase EHMT2 (Homo sapiens) (UniProt Q96KQ7) (assay: qHTS Assay for Inhibitors of Histone Lysine Methyltransferase G9a). Conditions: G9a H3K9 monomethylation, AlphaScreen, 2 h; series mostly up to 59 µM; activity, negative = inhibition: at the top concentration.
Summary of the method: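 Enzyme 20 nM + cpd, 15 min RT; add b-H3K9 pep 500 nM / SAM 20 uM; 2 h RT; anti-H3K9me1 Ab 0.5 ug/mL + SA donor / anti-rabbit acceptor beads 20 ug/mL each, 10 min; AlphaScreen read.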
Further: nearly all actives have a fitted effect of over 75% in size.
On the % scale 0 is the no-effect control and ±100 the full control effect; potency means the concentration at half of the fitted maximal effect.

Sequence of Histone-lysine N-methyltransferase EHMT2 (Homo sapiens) (Q96KQ7 913-1193 limits assumed): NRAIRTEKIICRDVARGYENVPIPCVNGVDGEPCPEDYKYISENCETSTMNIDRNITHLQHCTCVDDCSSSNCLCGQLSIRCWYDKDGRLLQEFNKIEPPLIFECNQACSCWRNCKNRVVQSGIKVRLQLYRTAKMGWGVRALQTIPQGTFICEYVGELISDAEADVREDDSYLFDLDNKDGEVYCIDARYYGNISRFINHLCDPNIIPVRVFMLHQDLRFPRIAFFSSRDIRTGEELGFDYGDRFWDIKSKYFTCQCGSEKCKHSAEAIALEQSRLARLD

Compound	activity, negative = inhibition	Potency
CCN1C(=O)[C@@H]2[C@@H](c3ccc(-c4ccccc4)cc3)N3CCCC[C@@]3(C(=O)OC)[C@@H]2C1=O	-6.56% [at 2.33 µM] (inactive)	–
Cc1ccc(CNC(=O)c2c(O)nc3c(C)cccn3c2=O)cc1	-10.5% (inactive)	–
CCOC(=O)c1ccc2c(c1)N(Cc1cccc(OC)c1)C(=O)c1ccccc1S2(=O)=O	8.77% (inactive)	–
O=C(CCCN1C(=O)/C(=C/c2cccs2)SC1=S)Nc1ccc(O)cc1	-11.9% [at 102 µM] (inactive)	–
CCCCC(C(=O)OCC(=O)c1ccc(OC)cc1)N1C(=O)c2ccccc2C1=O (stereo not drawn)	22.3% (inactive)	–
O=C(CNC(=O)c1ccc2ccccc2c1)Nc1ncccc1O	20.5% [at 2.33 µM] (inactive)	–
COc1ccc(CNC(=O)C(c2ccc(O)cc2)N(Cc2ccco2)C(=O)c2snc(C(N)=O)c2N)cc1 (stereo not drawn)	-40% [at 102 µM] (inactive)	–
CCN(CC)c1ccc(C(=O)NNC(=O)CCc2nc3ccccc3c(=O)[nH]2)cc1	34.4% [at 102 µM] (inactive)	–
COc1ccccc1C1/C(=C(/O)c2ccc(C)cc2)C(=O)C(=O)N1Cc1ccco1 (stereo not drawn)	-8.27% (inactive)	–
COc1ccc(CC2c3cc(OC)c(OC)cc3CC[N+]2(C)CCC(=O)OCCCCCOC(=O)CC[N+]2(C)CCc3cc(OC)c(OC)cc3C2Cc2ccc(OC)c(OC)c2)cc1OC (stereo not drawn)	7.6% [at 12.7 µM] (inactive)	–
Cc1ccc(Cl)cc1N(C)C(=O)Cn1nc(Cc2cccnc2)c2ccccc2c1=O	-0.885% (inactive)	–
S=C(Nc1cccnc1)Nc1ccccn1	-8.13% [at 2.33 µM] (inactive)	–
COc1cccc(CNC(=O)c2ccc3c(c2)sc2nc(-c4cccc(OC)c4)cn23)c1	-1.93% (inactive)	–
O=C(NNC(=O)c1cccc(S(=O)(=O)Nc2ccc(Cl)cc2)c1)c1ccc(=O)[nH]c1	17.2% [at 12.7 µM] (inactive)	–
Cc1cc(OCCN2CCCC2)ccc1C(C)C	–	8.91 µM (active)
Cc1ccc2cccc(NC(=O)c3cccc4ccccc34)c2n1	42.4% (inactive)	–
O=C(CCc1cn(Cc2ccc(F)cc2)c2ccccc12)NC1CCCCC1	-29.5% (inactive)	–
Cc1cccc(Cn2c(SCCO)nc3c2c(=O)n(C)c(=O)n3C)c1	-2.49% [at 102 µM] (inactive)	–
COc1ccc(CN2C(=O)C(NC(=O)c3cccc(C)c3)(C(F)(F)F)N=C2c2ccccc2)cc1 (stereo not drawn)	5.18% (inactive)	–
COc1ccc(CCNC(=O)c2c3c(nc4ccccc24)C(=O)N(C2CCCCC2)C3)cc1OC	9.2% (inactive)	–

Compound	activity, negative = inhibition	Potency
O=C(Nc1ccc2oc(-c3ccc(O)c(Br)c3)nc2c1)c1cc2ccccc2o1	3.9% (inactive)	–
CC(=O)O[C@H]1CC[C@@]2(C)[C@@H](CC[C@@H]3[C@@H]2CC[C@]2(C)[C@@H](C(C)(C)O)C[C@@H]32)C1	-7.36% [at 2.33 µM] (inactive)	–
CCN(C(=O)CSc1nnnn1-c1ccccc1OC)C1CCS(=O)(=O)C1 (stereo not drawn)	-20.6% [at 102 µM] (inactive)	–
COCCCNC(=S)NC(=O)c1ccccc1	6.49% (inactive)	–
Cc1cc(=O)[nH]c(SCC(=O)Nc2ccc(Br)cc2)n1	10.1% [at 12.7 µM] (inactive)	–
COCCNC(=O)c1ccc2c(c1)N=C(C)c1cc(C)ccc1S2	-33.8% (inactive)	–
C=CCn1c(SCc2ccc(C(=O)NCCO)cc2)nc2ccccc2c1=O	-5.22% [at 102 µM] (inactive)	–
CN1CCN(CCCCOc2cccc3ccccc23)CC1	26.3% [at 2.33 µM] (inactive)	–
CSc1ccc(S(=O)(=O)NCc2ccc(Cl)cc2)cc1	15.9% [at 12.7 µM] (inactive)	–
CC(=O)c1ccc(NC(=O)C2CCN(S(=O)(=O)c3c(C)noc3/C=C/c3ccc(C)cc3)CC2)cc1	6.83% (inactive)	–
CC1CCN(S(=O)(=O)c2ccc3c(c2)N(CC(=O)NCc2ccccc2Cl)C(=O)CO3)CC1	18.5% (inactive)	–
COc1ccc([C@H]2CC(=O)C=C(/C=C/c3ccccc3)C2)cc1	-12.4% [at 2.33 µM] (inactive)	–
Cc1ccc(C2C3=C(Nc4[nH]n(-c5ccccc5)c(=O)c42)c2ccccc2C3=O)cc1 (stereo not drawn)	–	3.16 µM (active)
O=C(NCCc1ccc(Cl)cc1)c1ccc2c(c1)N(Cc1ccc(F)cc1)C(=O)CS2	4.55% (inactive)	–
CC(C)Oc1ccc(/C=C(\NC(=O)/C=C/c2ccco2)C(=O)NCCc2nc3ccccc3[nH]2)cc1	–	39.8 µM (active)
CN(Cc1ccccc1)C(=O)c1cn(C)c2ccc(S(=O)(=O)N3CCCCC3)cc2c1=O	-1.71% (inactive)	–
CCc1ccccc1NC(=O)CSc1nnc([C@@H](NC(=O)OC(C)(C)C)C(C)C)o1	10.1% [at 2.33 µM] (inactive)	–
O=C(NCC(c1ccc(Cl)cc1)N1CCOCC1)c1ccccc1F (stereo not drawn)	0.409% (inactive)	–
CN(CC(=O)NCc1ccncc1)S(=O)(=O)c1ccc(Br)cc1	9.67% [at 102 µM] (inactive)	–
O=C(O)c1cccc(N2C(=O)Nc3ccccc3N2O)c1	-16.3% (inactive)	–

Compound	activity, negative = inhibition	Potency
Nc1ccccc1Sc1ccc(C(F)(F)F)cc1[N+](=O)[O-]	–	39.8 µM (active)
Clc1ccccc1-c1cc(COc2ccc3ccccc3c2)no1	22% (inactive)	–
CCOc1ccc(NC(=O)c2cnn(-c3ccccc3)c2-n2cccc2)cc1	-16.2% (inactive)	–
Cc1ccc(OCCNC(=O)CNC(=O)c2ccc(C)c(C)c2)cc1	24.7% [at 2.33 µM] (inactive)	–
CCc1n[nH]c(=S)n1/N=C/c1c[nH]c2ccc(Br)cc12	–	8.91 µM (active)
COc1cccc(-n2c(SCC(=O)c3c[nH]c4ccccc34)nc3ccccc3c2=O)c1	11.3% (inactive)	–
CC(=O)c1nn(-c2ccc(OC(F)(F)F)cc2)nc1Nc1ccccc1	9.69% (inactive)	–
COc1ccc(CCNC(=O)c2cc(=O)c3c(C)cc(C)cc3o2)cc1OC	-8.8% (inactive)	–
Cc1ccc(NC(=S)N(CCCN2CCCC2)Cc2cccn2Cc2ccc(Cl)cc2)cc1	–	50.1 µM (active)
Cc1cc(C)cc(NC(=O)Cn2c(=O)c3ccccc3n3nncc23)c1	6% (inactive)	–
COc1ccc(S(=O)(=O)N2CCOCC2)cc1NC(=O)c1ccc(OCC(C)C)c(OC)c1	22.9% [at 2.33 µM] (inactive)	–
CCOC(=O)c1cc2c(n(-c3ccc(C)cc3)c1=O)CCCC2=O	–	17.8 µM (active)
COc1ccc(-c2cn(-c3ccc(C)cc3)c(=O)n2CC(=O)Nc2ccc(OC)c(OC)c2)cc1	-42.8% (inactive)	–
CC1=CC(C)(C)Nc2ccc(OC(=O)C(Cc3ccccc3)N3C(=O)C4CCCCC4C3=O)cc21 (stereo not drawn)	–	50.1 µM (active)
CCOC(=O)c1cccc(NC(=O)C(Cc2ccccc2)NS(=O)(=O)c2cccc3nsnc23)c1 (stereo not drawn)	-35.5% (inactive)	–
O=C(CNC(=O)c1ccc(Cl)cc1Cl)NCC(=O)Nc1ccccc1N1CCOCC1	–	89.1 µM (active)
O=S(=O)(c1ccccc1)c1nc(Cc2ccccc2)oc1N1CCOCC1	–	7.08 µM (active)
CC(=O)Nc1ccc(S(=O)(=O)N2CCC(C(=O)N[C@@H](Cc3ccccc3)C(=O)O)CC2)cc1	13.7% [at 102 µM] (inactive)	–
